High-throughput results (PubChem)
ERAP1 inh: human ERAP1 aminopeptidase inhibitors, primary screen, biochemical, single point, plate reader; AID 652197, 2013; inhibition, % at 10.7 µM; 340,000 tested, 0.15% active; recombinant ERAP1, Leu-AMC fluorescence, 60 min;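 active means mean replicate inhibition of at least 30%, or all replicates individually reaching that 30% level; inactive means mean below 30% and not every replicate reaching it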;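 further: 0% = neutral control wells and 100% = L-leucinethiol positive control wells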
Rtt109 Vps75: inhibitors of C. albicans Rtt109/Vps75 HAT, primary screen, biochemical, ThioGlo CoA-SH fluorescence, plate reader; Histone acetyltransferase RTT109 (Candida albicans (strain SC5314 / ATCC MYA-2876)), …; purified Rtt109/Vps75, 4 h; inhibition, % at 34.9 µM; 330,000 tested, 0.16% active; AID 540336, 2011;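 active means inhibition of at least 50% in every replicate; inconclusive means best replicate reaches 50% inhibition but some replicates fall short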
PDI turbidity: inhibitors of human PDI, primary screen, biochemical, turbidity, single point, plate reader; Protein disulfide-isomerase (Homo sapiens), P07237; PDI insulin aggregation turbidity, A650, 90 min; inhibition, % at 10 µM; 350,000 tested, 0.052% active;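 active means mean inhibition across replicates of 30% or more, whatever share of single replicates reach that level; inconclusive means mean inhibition below 30% while every single replicate reaches 30%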
Target sequence (P07237 whole entry, looked up): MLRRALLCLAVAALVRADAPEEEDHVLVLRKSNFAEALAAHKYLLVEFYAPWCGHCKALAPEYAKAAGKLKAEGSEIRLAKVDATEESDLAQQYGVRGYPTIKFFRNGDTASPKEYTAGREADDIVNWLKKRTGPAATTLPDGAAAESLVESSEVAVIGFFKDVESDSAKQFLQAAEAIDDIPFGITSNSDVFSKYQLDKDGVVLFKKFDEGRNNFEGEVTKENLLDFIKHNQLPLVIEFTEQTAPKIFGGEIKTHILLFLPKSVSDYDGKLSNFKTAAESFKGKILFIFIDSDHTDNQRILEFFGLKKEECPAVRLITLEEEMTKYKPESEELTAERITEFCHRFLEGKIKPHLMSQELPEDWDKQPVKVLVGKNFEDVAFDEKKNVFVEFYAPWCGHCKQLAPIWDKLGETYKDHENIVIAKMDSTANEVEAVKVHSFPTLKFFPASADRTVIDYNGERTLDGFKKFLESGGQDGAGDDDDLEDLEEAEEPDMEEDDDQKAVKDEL
PvdQ inh: P. aeruginosa PvdQ acylase inhibitors, primary screen, biochemical, fluorescence, plate reader and imaging, single point. PvdQ acylase [Pseudomonas aeruginosa LESB58]. purified PvdQ acylase. inhibition, % at 10 µM. 340,000 tested, 0.063% active; in the data active means inhibition above about 30%, passing the limit was not always enough; inconclusive means no clear call, values can overlap the other calls;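 further: 0% = vehicle neutral wells and 100% = reference inhibitor wells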
ERp5 block: inhibitors of ERp5-driven insulin aggregation, primary screen, biochemical, turbidity, absorbance 650 nm, single point; 90 min; inhibition, % at 9.99 µM; 350,000 tested, 0.05% active; AID 651711, 2012;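 active means mean replicate inhibition above about 25%, with every replicate also reaching it, limit read from the data, passing the limit was not always enough; inconclusive means only one of those two criteria met; inactive means neither criterion met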
* = called active by the depositor; ? = inconclusive; nt = not tested or not shown; + = active, no number. Sampled rows, rich in hits. Any-hit rate of the full collection: about 0.35%.

SMILES	ERAP1 inh	Rtt109 Vps75	PDI turbidity	PvdQ inh	ERp5 block
CCC(=O)Nc1ccc2c(c1)C(=O)N(C)[C@H]1CC[C@@H](CC(=O)NCCOC)O[C@H]1CO2	-1	nt	nt	nt	0
CC(C)C[C@@H]1CN=C(N)N1C[C@@H]1CCCN1C[C@H](C)N1C[C@@H](Cc2ccccc2)N(CCc2ccc(Cl)c(Cl)c2)C1=N	nt	75*	16	-22	nt
Cc1cc(=O)oc2c(CN3CCCC3)c(O)ccc12	41*	0	-13	-21	0
C[C@@H]1CN([C@@H](C)CO)C(=O)c2cc(C#CCN(C)C)cnc2O[C@@H]1CN(C)Cc1cccc(F)c1	10	nt	nt	nt	nt
O=C(C[C@H]1C[C@@H]2c3cc(NC(=O)C4CCOCC4)ccc3O[C@@H]2[C@@H](CO)O1)NCC(F)(F)F	-1	nt	nt	nt	2
CCc1ccc(C(=O)CSc2ncn[nH]2)cc1	nt	+	-5	-18	nt
Cc1cc(C)c2c(=O)n3c(nc2c1)C(Cc1ccc(O)cc1)NC(=O)c1cccnc1-3 (centres undefined)	2	nt	44*	nt	-2
C[C@H]1CN([C@@H](C)CO)C(=O)c2cc(/C=C/c3ccccc3)cnc2O[C@@H]1CN(C)C(=O)Cc1cccnc1	-1	nt	nt	nt	-1
COc1ccccc1OCC(=O)Nc1cc(C)ccc1NC(=O)c1ccco1	1	-5	18	-2	-7
CO[C@H]1CN(C)C(=O)c2cc(NS(=O)(=O)c3ccccc3)ccc2OC[C@H](C)N(Cc2cccnc2)C[C@H]1C	0	nt	nt	nt	0
COC(=O)C(C)N1C(=O)S/C(=C\c2ccc(-c3ccc(C(=O)O)cc3C)o2)C1=O (centres undefined)	57*	-2	-7	-11	-2
O=C(Nc1ccc2c(c1)OCO2)N[C@@H]1CC[C@@H](CC(=O)N2CCN(c3ccccc3)CC2)O[C@H]1CO	1	nt	nt	nt	2
C[C@@H]1CN([C@@H](C)CO)C(=O)c2cc(NS(=O)(=O)c3ccccc3)ccc2O[C@H]1CN(C)C(=O)Nc1ccc2c(c1)OCO2	2	nt	nt	nt	58*
CC(C)NC(=O)Nc1ccc2c(c1)CC(=O)N([C@@H](C)CO)C[C@H](C)[C@H](CN(C)S(=O)(=O)c1ccc(Cl)cc1)O2	2	nt	nt	nt	1
CCOC(=O)c1cc(-c2cccc([N+](=O)[O-])c2)on1	-3	-1	7	62*	-6
CN1CCN(C(=O)C[C@H]2CC[C@@H]3[C@H](COC[C@H](O)CN3Cc3cccc(-c4ccncc4)c3)O2)CC1	0	nt	nt	nt	5
CCn1c(SCC(=O)Nc2cccc(NC(C)=O)c2)nnc1-c1ccco1	-3	2	2	-2	3
CCOC(=O)/C=C/C(=O)Nc1cccc([N+](=O)[O-])c1	nt	108*	-11	-8	nt
CCn1c(O)c(/C=C2\C=Nc3ccccc32)sc1=Nc1ccccc1	0	-5	-3	3	-4
N#CC(c1ccc(Cl)nn1)c1c(F)cccc1Cl (centres undefined)	1	0	11	66*	-12
COc1cc(OC)c(NC(=O)CN(C)S(=O)(=O)c2ccc(-c3ccc(=O)[nH]n3)s2)cc1Cl	0	52*	-5	-2	-5
O=C1COc2ccc(C(=O)c3ccccc3C(=O)NCc3ccco3)cc2N1	nt	72*	8	4	nt
C[C@@H]1CN([C@H](C)CO)C(=O)c2cc(NC(=O)Nc3ccc(F)cc3)ccc2O[C@@H]1CN(C)Cc1ccc(-c2ccccc2)cc1	2	nt	nt	nt	4
CC#CC[N+](C)(C)CCCCCCCCCCCC	42*	25	-2	-11	-2
CCC(=O)c1ccc(OC(=O)c2cccs2)cc1	nt	3	1	41*	nt
SMILES	ERAP1 inh	Rtt109 Vps75	PDI turbidity	PvdQ inh	ERp5 block
O=[N+]([O-])c1ccc(N2CCCCCC2)c([N+](=O)[O-])c1	nt	nt	-4	16	nt
O=C(NCCN1CCCCC1)Nc1ccc([N+](=O)[O-])cc1	4	51*	-1	7	1
C[C@@H](O)C#Cc1ccc([C@@H]2[C@@H](CO)N3CCCCN(C(=O)c4ccc5c(c4)OCO5)C[C@@H]23)cc1	nt	nt	nt	nt	1
C[C@H]1CN([C@@H](C)CO)C(=O)c2cc(NS(=O)(=O)c3ccccc3)ccc2O[C@H]1CN(C)S(=O)(=O)c1cccs1	1	nt	nt	nt	1
COc1cccc(S(=O)(=O)Nc2ccc3c(c2)[C@@H]2C[C@@H](CC(=O)N4CCCCC4)O[C@H](CO)[C@@H]2O3)c1	0	nt	nt	nt	-1
CSc1nnc(-c2ccccc2)n1N	nt	-8	-8	10	nt
C[n+]1ccc(/C=C/c2cccs2)cc1	53*	4	-8	-15	2
Cc1cc(C)n2nc(C(=O)Nc3ccc(N4CCOCC4)cc3)nc2n1	59*	-13	8	-18	-9
Cc1cccc(C)c1OCC(N)C(C)C (centres undefined)	105*	-4	-2	0	0
O=C1/C(=C/c2ccc([N+](=O)[O-])cc2)Oc2cc(O)ccc21	2	nt	16	69*	-1
CCc1sc(C(=O)Nc2cccc(C(C)=O)c2)cc1C	nt	52*	-5	1	nt
CC1OC(Oc2c(-c3cc(O)c(O)c(O)c3)oc3cc(O)cc(O)c3c2=O)C(O)C(O)C1O (centres undefined)	28	8	nt	-15	5
CCCCCCCCCCCCCCCC[N+](C)(C)CCl	88*	-15	12	-19	8
O=c1ccc2cc3c([nH]c4ccc(Br)cc43)oc-2c1O	nt	129*	4	-33	nt
